Screen size: about 44,000 compounds; about 30 (0.07%) were called active. About 1% were inconclusive and are not listed. Rule as the data show it: active = inhibition above about 54% (passing the limit was not always enough); inconclusive = no clear call, values can overlap the other calls. The full list was thinned out, with actives kept by preference.
Molecular target: Histone-lysine N-methyltransferase NSD2 (Homo sapiens) (UniProt O96028)
Experiment: NSD2 histone methyltransferase activity blockers – biochemical, plate reader, single point, primary screen (AID 624260);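 also: inhibitors reduce the monomethyl H3K36 fluorescence signal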
Conditions: NSD2-SET H3K36me1 DELFIA fluorescence, at 12.5 µM, active compounds read high

Histone-lysine N-methyltransferase NSD2 (Homo sapiens), sequence (O96028 whole entry, looked up): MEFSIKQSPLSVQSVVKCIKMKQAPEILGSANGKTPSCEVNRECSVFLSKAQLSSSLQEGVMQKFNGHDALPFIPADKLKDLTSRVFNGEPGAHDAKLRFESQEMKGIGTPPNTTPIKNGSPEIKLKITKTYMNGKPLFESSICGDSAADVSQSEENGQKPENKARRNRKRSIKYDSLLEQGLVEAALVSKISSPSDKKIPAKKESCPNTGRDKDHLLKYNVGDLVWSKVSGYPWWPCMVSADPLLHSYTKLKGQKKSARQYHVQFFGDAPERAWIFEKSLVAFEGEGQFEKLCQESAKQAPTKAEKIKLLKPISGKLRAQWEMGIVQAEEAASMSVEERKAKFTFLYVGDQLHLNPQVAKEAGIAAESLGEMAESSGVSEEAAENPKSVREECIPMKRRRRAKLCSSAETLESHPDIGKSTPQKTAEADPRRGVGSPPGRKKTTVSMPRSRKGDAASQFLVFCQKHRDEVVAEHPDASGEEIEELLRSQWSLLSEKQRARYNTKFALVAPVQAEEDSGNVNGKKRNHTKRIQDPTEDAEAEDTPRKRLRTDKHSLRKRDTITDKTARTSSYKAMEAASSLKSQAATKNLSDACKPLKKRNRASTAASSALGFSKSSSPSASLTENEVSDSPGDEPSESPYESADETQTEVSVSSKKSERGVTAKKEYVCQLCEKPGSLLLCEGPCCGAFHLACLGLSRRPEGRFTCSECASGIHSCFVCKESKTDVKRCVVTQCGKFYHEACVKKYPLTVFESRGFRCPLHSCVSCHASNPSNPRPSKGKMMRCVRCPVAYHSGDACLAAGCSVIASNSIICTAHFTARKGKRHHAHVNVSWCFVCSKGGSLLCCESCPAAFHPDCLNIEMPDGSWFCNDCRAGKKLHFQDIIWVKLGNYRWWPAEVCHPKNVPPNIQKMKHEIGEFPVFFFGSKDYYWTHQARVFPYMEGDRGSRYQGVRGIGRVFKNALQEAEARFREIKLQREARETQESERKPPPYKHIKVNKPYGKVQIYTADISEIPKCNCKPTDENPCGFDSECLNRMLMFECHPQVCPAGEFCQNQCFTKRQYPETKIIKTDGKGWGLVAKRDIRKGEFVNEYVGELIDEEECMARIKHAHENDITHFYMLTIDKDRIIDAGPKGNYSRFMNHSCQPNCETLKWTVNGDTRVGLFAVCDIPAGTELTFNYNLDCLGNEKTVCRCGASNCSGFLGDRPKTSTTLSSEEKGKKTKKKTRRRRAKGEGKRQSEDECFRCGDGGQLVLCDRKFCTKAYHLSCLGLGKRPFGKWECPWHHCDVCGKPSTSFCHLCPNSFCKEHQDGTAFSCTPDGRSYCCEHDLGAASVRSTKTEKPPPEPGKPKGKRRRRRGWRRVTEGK

inhibition, inactive:
CCCC#Cc1cnc2c(c1)C(=O)N([C@@H](C)CO)C[C@@H](C)[C@@H](CN(C)Cc1ccccc1F)O2 4.92%
CCC(=O)N(C)C[C@@H]1Oc2cc(C#CCOC)ccc2S(=O)(=O)N([C@H](C)CO)C[C@H]1C -17.7%
C[C@@H]1CN([C@@H](C)CO)C(=O)Cc2cc(NC(=O)Nc3ccc(C(F)(F)F)cc3)ccc2O[C@H]1CN(C)C(=O)Nc1ccc(F)cc1 -13.8%
C/C=C/c1ccc2c(c1)O[C@H](CN(C)C(C)=O)[C@H](C)CN([C@H](C)CO)S2(=O)=O 8.37%
C[C@H](CO)N1C[C@H](C)[C@@H](CN(C)C(=O)C2CC2)Oc2cc(-c3cccc(C#N)c3)ccc2S1(=O)=O -3.58%
CC(C)NC(=O)N(C)C[C@H]1Oc2ncc(C#CC3(O)CCCC3)cc2C(=O)N([C@H](C)CO)C[C@@H]1C -3.09%
C[C@@H]1CN([C@H](C)CO)S(=O)(=O)c2ccc(C#C[C@@H](C)O)cc2O[C@H]1CN(C)C(=O)C1CCCCC1 -2.77%
COc1ccc(NC(=O)Nc2ccc3c(c2)[C@H]2C[C@H](CC(=O)NC4CCCC4)O[C@H](CO)[C@H]2O3)cc1 -1.24%
CNC[C@H]1Oc2cc(-c3ccc(C(=O)N(C)C)cc3)ccc2S(=O)(=O)N([C@@H](C)CO)C[C@@H]1C 2.38%
C[C@@H]1CN([C@H](C)CO)S(=O)(=O)c2ccc(/C=C/c3ccccc3)cc2O[C@@H]1CN(C)C(=O)Nc1ccc(F)cc1 -10.2%
C[C@@H]1CN([C@@H](C)CO)S(=O)(=O)c2ccc(Br)cc2O[C@@H]1CN(C)C(=O)C1CCCCC1 -6.34%
C[C@H](O)C#Cc1ccc2c(c1)O[C@H](CN(C)Cc1cccnc1)[C@H](C)CN([C@H](C)CO)S2(=O)=O 2.25%
C[C@@H]1CN([C@@H](C)CO)C(=O)Cc2cc(NC(=O)CCCCCC(=O)Nc3ccccc3N)ccc2O[C@H]1CN(C)Cc1ccc(Cl)c(Cl)c1 -4.04%
C[C@H](CO)N1C[C@H](C)[C@@H](CN(C)S(=O)(=O)c2cccc(F)c2)Oc2cc(C#CCN(C)C)ccc2S1(=O)=O 0.824%
C[C@@H]1CN([C@@H](C)CO)C(=O)Cc2cc(NC(=O)Nc3ccc4c(c3)OCO4)ccc2O[C@H]1CN(C)S(=O)(=O)c1ccc(F)cc1 5.36%
Cc1noc(C)c1S(=O)(=O)Nc1ccc2c(c1)C(=O)N([C@H](C)CO)C[C@@H](C)[C@@H](CN(C)S(=O)(=O)c1ccc(Cl)cc1)O2 -1.25%
C/C=C/c1ccc2c(c1)O[C@@H](CN(C)C(=O)C1CCOCC1)[C@H](C)CN([C@H](C)CO)S2(=O)=O 12.8%
CCCNC(=O)N(C)C[C@H]1Oc2ncc(-c3cccc(C#N)c3)cc2C(=O)N([C@@H](C)CO)C[C@H]1C -7.82%
C/C=C/c1cnc2c(c1)C(=O)N([C@@H](C)CO)C[C@@H](C)[C@H](CN(C)Cc1cncnc1)O2 2.06%
CC(C)CC#Cc1ccc2c(c1)O[C@@H](CN(C)C(=O)c1ccccc1F)[C@H](C)CN([C@H](C)CO)S2(=O)=O -7.41%
C[C@@H]1CCCCO[C@H](CN(C)C(=O)CCC(F)(F)F)[C@H](C)CN([C@H](C)CO)C(=O)c2cc(NC(=O)NC3CCCCC3)ccc2O1 -3.86%
CC(=O)N(C)C[C@H]1Oc2ncc(C#Cc3ccc(F)cc3)cc2C(=O)N([C@H](C)CO)C[C@@H]1C 3.93%
CC(C)CC#Cc1ccc2c(c1)O[C@H](CN(C)C(=O)CC1CC1)[C@@H](C)CN([C@@H](C)CO)S2(=O)=O -15.5%
CCCNC(=O)C[C@H]1C[C@@H]2c3cc(NC(=O)COC)ccc3O[C@@H]2[C@@H](CO)O1 3.25%
COc1ccc(NC(=O)N(C)C[C@@H]2OCc3ccccc3-c3c(n(C)c4ccccc34)C(=O)N([C@H](C)CO)C[C@H]2C)cc1 -10.2%
Cc1noc(C)c1S(=O)(=O)Nc1ccc2c(c1)CC(=O)N([C@@H](C)CO)C[C@@H](C)[C@H](CN(C)S(=O)(=O)c1cccs1)O2 -2.26%
Cc1noc(C)c1NC(=O)N(C)C[C@@H]1Oc2ccc(NC(=O)Nc3cccc4ccccc34)cc2CC(=O)N([C@@H](C)CO)C[C@H]1C -4.68%
C[C@H](CO)N1C[C@H](C)[C@@H](CN(C)C)Oc2cc(C#Cc3ccccc3)ccc2S1(=O)=O -6.31%
C[C@@H]1CCCCO[C@@H](CN(C)C(=O)Cc2ccccc2)[C@H](C)CN([C@@H](C)CO)C(=O)c2cc(NC(=O)Nc3ccc4c(c3)OCO4)ccc2O1 -3.09%
CCC(=O)N(C)C[C@@H]1Oc2ncc(C#CCc3ccccc3)cc2C(=O)N([C@H](C)CO)C[C@H]1C -13.4%
C[C@@H](O)C#Cc1ccc2c(c1)O[C@@H](CN(C)Cc1cccnc1)[C@@H](C)CN([C@@H](C)CO)S2(=O)=O 3.08%
C[C@H]1CN([C@@H](C)CO)C(=O)c2cc(-c3ccncc3)cnc2O[C@H]1CN(C)C(=O)c1cccc(F)c1 -1.28%
CC(C)NC(=O)N(C)C[C@H]1Oc2cc(C#Cc3ccccn3)ccc2S(=O)(=O)N([C@H](C)CO)C[C@@H]1C 4.46%
Cc1cc(C)c(/C=C2\C(=O)Nc3ccccc32)[nH]1 -2.13%
C/C=C/c1ccc2c(c1)O[C@@H](CN(C)C(=O)c1ccncc1)[C@@H](C)CN([C@H](C)CO)S2(=O)=O 0.685%
O=C(C[C@@H]1C[C@H]2c3cc(NS(=O)(=O)c4ccc(F)cc4)ccc3O[C@H]2[C@H](CO)O1)NCCc1ccccc1 4.07%
C[C@@H]1CN([C@@H](C)CO)S(=O)(=O)c2ccc(C#C[C@@H](C)O)cc2O[C@@H]1CN(C)CC1CC1 4.62%
O=C(C[C@H]1C[C@H]2c3cc(NC(=O)Nc4ccc(F)cc4)ccc3O[C@H]2[C@@H](CO)O1)NCC1CC1 2.39%
C[C@@H]1CN([C@@H](C)CO)S(=O)(=O)c2ccc(C#CCN(C)C)cc2O[C@@H]1CN(C)S(=O)(=O)c1cccc(F)c1 -0.392%
C[C@H](CO)N1C[C@H](C)[C@H](CN(C)C(=O)Cc2ccccn2)Oc2ncc(-c3cncnc3)cc2C1=O -7.65%
C[C@H]1CN([C@@H](C)CO)S(=O)(=O)c2ccc(Br)cc2O[C@H]1CN(C)C(=O)c1cnccn1 -5.84%
C[C@@H]1CCCCO[C@H](CN(C)Cc2ccc(Cl)c(Cl)c2)[C@@H](C)CN([C@@H](C)CO)C(=O)c2cc(NC(=O)Nc3ccccc3)ccc2O1 -6.5%
C[C@@H]1CN([C@@H](C)CO)S(=O)(=O)c2ccc(C#Cc3cccnc3)cc2O[C@@H]1CN(C)C(=O)CN(C)C 0.378%
CCC(=O)N(C)C[C@@H]1Oc2ncc(C3=CCCC3)cc2C(=O)N([C@H](C)CO)C[C@@H]1C -1.76%
C[C@H](CO)N1C[C@H](C)[C@@H](CN(C)Cc2ccc(Cl)c(Cl)c2)Oc2ccc(NC(=O)Cn3cnnn3)cc2CC1=O -4.84%
CCCNC(=O)N(C)C[C@H]1Oc2ncc(C#Cc3ccncc3)cc2C(=O)N([C@@H](C)CO)C[C@@H]1C 4.58%
COc1cccc(S(=O)(=O)N(C)C[C@@H]2Oc3ncc(-c4cccc(C(=O)N(C)C)c4)cc3C(=O)N([C@H](C)CO)C[C@@H]2C)c1 5.93%
COc1ccc(CN(C)C[C@H]2OCCCC[C@H](C)Oc3ccc(NS(=O)(=O)c4ccc(C)cc4)cc3C(=O)N([C@@H](C)CO)C[C@H]2C)cc1 2.76%
C[C@@H]1CN([C@H](C)CO)C(=O)c2cc(C#CCN(C)C)cnc2O[C@@H]1CN(C)C(=O)Cc1cccnc1 -1.47%
C[C@@H]1CN([C@H](C)CO)S(=O)(=O)c2ccc(-c3ccncc3)cc2O[C@H]1CN(C)S(=O)(=O)c1ccccc1F -2.69%
COc1cccc(S(=O)(=O)N[C@H]2CC[C@H](CC(=O)NC3CCC3)O[C@H]2CO)c1 8.91%
CC(=O)N(C)C[C@H]1Oc2cc(C#Cc3ccccc3F)ccc2S(=O)(=O)N([C@@H](C)CO)C[C@H]1C -2.4%
COc1ccc(NC(=O)Nc2ccc3c(c2)C(=O)N([C@@H](C)CO)C[C@@H](C)[C@H](CN(C)C(=O)CCC(F)(F)F)OCCCC[C@@H](C)O3)cc1 -1.97%
C[C@@H]1CN([C@@H](C)CO)S(=O)(=O)c2ccc(C#Cc3ccccc3F)cc2O[C@H]1CN(C)C(=O)c1ccc2c(c1)OCO2 -0.635%
CC(=O)N(C)C[C@@H]1Oc2cc(-c3cccnc3)ccc2S(=O)(=O)N([C@@H](C)CO)C[C@H]1C -5.41%
CCCN(C)C[C@H]1Oc2cc(C#CCC(C)C)ccc2S(=O)(=O)N([C@H](C)CO)C[C@H]1C 0.338%
C[C@@H]1CN([C@H](C)CO)C(=O)Cc2cc(NC(=O)Nc3cccc4ccccc34)ccc2O[C@H]1CN(C)C(=O)Nc1ccc2c(c1)OCO2 -7.81%
C[C@@H]1CCCCO[C@H](CN(C)S(=O)(=O)c2ccc(Cl)cc2)[C@H](C)CN([C@H](C)CO)C(=O)c2cc(NC(=O)NC3CCCCC3)ccc2O1 5.74%
C[C@@H]1CN([C@H](C)CO)S(=O)(=O)c2ccc(C#CC(C)(C)O)cc2O[C@@H]1CN(C)Cc1ccccc1 -5.05%
